Test results published in PubChem BioAssay.

Experiments:
[1] = NFkB reporter suppression in cystic fibrosis bronchial cells – cell-based, uHTS hits, panel, cytotoxicity readout, dose response (AID 624344); conditions: CF bronchial epithelial cells, PAF-induced NFkB reporter inhibition, with PAF, run 1; at 79 µM (top of the series) unless noted
[2] = as above; conditions: CF bronchial epithelial cells, PAF-induced NFkB reporter inhibition, with PAF, run 2; at 79 µM (top of the series) unless noted

| SMILES | inhibition [1] [%] | inhibition [2] |
| --- | --- | --- |
| CCOC(=O)c1c(-c2ccc(C)cc2)csc1NC(=O)c1ccc(N2C(=O)CCC2=O)cc1 | 30.1 | 81.4% |
| COc1ccccc1/C=C/C(=O)c1c2c(c(C)[nH]c1=O)CCCC2 | 110 | 96% |
| CC(=O)Oc1ccc(N(C(C)=O)S(=O)(=O)c2cccs2)c2ccccc12 | 92.7 | 62.6% |
| c1cnc2ccc(-n3ccnc3)cc2c1 | 115 | 102% |
| O=C(Nc1ccncc1)c1c(Cl)cccc1Cl | 112 | 101% |
| O=C(Nc1ccccc1N1CCOCC1)c1cc(-c2ccco2)nc2ccccc12 | 102 | 95.6% |
| Cc1ccc(S(=O)(=O)n2cc(-c3ccccc3)c3ccccc32)cc1 | 114 | 108% |
| CCN(c1ccc(OC)cc1)c1ncnc2nc[nH]c12 | 108 | 98% |
| Cc1ccc(S(=O)(=O)Nc2ccc3cc([N+](=O)[O-])ccc3c2[N+](=O)[O-])cc1 | 109 | 101% |
| C[C@@H](NC(=O)c1coc(=O)c(Br)c1)c1ccccc1 | 77.6 | 99.8% [at 19.8 µM] |
| C/C(=N/NC(=O)c1cccs1)c1ccc(NC(=O)COc2ccc(Cl)cc2)cc1 | 87 | 72.9% |
| CCOC(=O)Oc1c(OC)cc(C(=O)O[C@@H]2C[C@@H]3CN4CCc5c([nH]c6cc(OC)ccc56)[C@H]4C[C@@H]3[C@H](C(=O)OC)[C@H]2OC)cc1OC | 54.6 | 42.4% |
| CCN1CCN(Cc2ccc(NC(=O)c3ccc(C)c(NC(=O)c4ccno4)c3)cc2C(F)(F)F)CC1 | 105 | 83.4% |
| CC1CCN(CC(CS(=O)(=O)c2ccc([N+](=O)[O-])cc2)N2CCC(C)CC2)CC1 (stereo not drawn) | 101 | 104% |
